Source: PubChem BioAssay (Tox21)
Results filed as inconclusive are left out. The source made the active and inactive calls. Unless noted, the call rests on the fitted dose curve; in most records, active means well fitted curve in the direction sought with a large enough effect in the repeat runs; inconclusive means weak or mixed curves; inactive means no such curve, though single readings can be large; an effect the other way counts as inactive or inconclusive.

Key:
[1] = biological target: Estrogen receptor beta (Homo sapiens) (UniProt Q92731); test: qHTS assay to identify small molecule agonists of the estrogen receptor beta (ER-beta) signaling pathway (AID 1259377; active means well fitted activation curve with a large enough effect in the signal ratio in the repeat runs, not every such curve was filed as active; the % refers to the signal ratio)
In short: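 Agonist mode cell assay in GripTite HEK293T cells expressing an ER-beta fusion that drives beta-lactamase from an Upstream Activator Sequence; 16 hr compound exposure at 37C, then 2 h LiveBLAzer B/G FRET substrate at room temperature, fluorescence read-out.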

[2] = biological target: Estrogen receptor beta (Homo sapiens) (UniProt Q92731); test: qHTS assay to identify small molecule antagonists of the estrogen receptor beta (ER-beta) signaling pathway (AID 1259378; active means well fitted inhibition curve with a large enough effect in the signal ratio in the repeat runs, not every such curve was filed as active; the % refers to the signal ratio)
In short: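 ER-beta-UAS-bla HEK293T cells in 2% charcoal-stripped FBS medium treated with compound plus 1nM final 17-beta-estradiol for 16 hr at 37C. Beta-lactamase reporter read by FRET substrate fluorescence after 2 hours at room temperature.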

[3] = qHTS assay to identify small molecule agonists of the androgen receptor (AR) signaling pathway in the presence of an antagonist - cell viability counter screen (AID 1259379); further: nearly all actives have a fitted effect of over 25% in size; further: potency means the concentration at half of the fitted maximal effect;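 on activity change, negative = cytotoxicity: MDA-kb2 human breast cancer cells carrying an MMTV luciferase reporter; series mostly up to about 92 µM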
In short: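 Cytotoxicity counter-screen run in the same wells as the nilutamide-challenged (3.0 µM final) AR agonist assay in MDA-kb2 cells. Compounds tested at 15 concentrations for 16 h, 37 °C without CO2; CellTiter-Fluor fluorescence read.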

[4] = qHTS assay to identify small molecule agonists of the estrogen receptor beta (ER-beta) signaling pathway - cell viability counter screen (AID 1259380); further: nearly all actives have a fitted effect of over 30% in size
In short: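 Cell viability counter screen: CellTiter-Glo luminescence (30 min, room temperature) measured in the same wells as the beta-lactamase readout, after 16 hr compound exposure at 37C of ER-beta-bla HEK293T cells in 2% charcoal-stripped FBS medium.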

[5] = qHTS assay to identify small molecule antagonists of the estrogen receptor beta (ER-beta) signaling pathway - cell viability counter screen (AID 1259382); further: series mostly up to about 92 µM; nearly all actives have a fitted effect of over 55% in size
In short: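 Cytotoxicity was measured in the same wells by CellTiter-Glo luminescence after 30 min at room temperature. Cells were ER-beta-bla HEK293T in charcoal-stripped serum, given compound together with 1 nM E2 and incubated 16 h at 37C.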

[6] = biological target: Estrogen receptor (Homo sapiens) (UniProt P03372); test: qHTS assay to identify small molecule agonists of the estrogen receptor alpha (ER-alpha) signaling pathway in the presence of an antagonist (AID 1259383; calls by dose curve; further: top concentration of the series differs between compounds; nearly all actives have a fitted effect of over 15% in size)
In short: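 Agonist-mode confirmation run in the presence of 10.0nM (final) ICI-182,780 antagonist. The reporter was ERE-driven luciferase in VM7Luc4E2 cells, grown in charcoal-stripped serum. Cells were exposed to 15-concentration compound series for 22hr, then ONE-Glo luminescence was read.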

[7] = qHTS assay to identify small molecule agonists or antagonists of the thyroid stimulating hormone receptor (TSHR) signaling pathway - wild type cell line counter screen (AID 1259384; calls by dose curve)
In short: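 Wild-type Hek293 cells, 800/well, 18 h at 37C, then compound with Ro20-1724 for 30 min RT. cAMP by HTRF (cAMP-d2/anti-cAMP cryptate), 1 h RT, fluorescence read. 15 concentrations, triplicates.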

[8] = biological target: Thyrotropin receptor (Homo sapiens) (UniProt P16473); test: qHTS assay to identify small molecule antagonists of the thyroid stimulating hormone receptor (TSHR) signaling pathway (AID 1259385; calls by dose curve; further: nearly all actives have a fitted effect of over 20% in size)
In short: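 TSHR-HEK293 cells (800/well) plated 18 h, then compounds with Ro20-1724 and TSH at 1.5 ng/mL final, 30 min at room temperature. cAMP quantified by HTRF (cAMP-d2/anti-cAMP-cryptate, 1 h); 15 concentrations in triplicate.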

[9] = biological target: Androgen receptor (Homo sapiens) (UniProt P10275); test: qHTS assay to identify small molecule agonists of the androgen receptor (AR) signaling pathway in the presence of an antagonist (AID 1259381; calls by dose curve; further: nearly all actives have a fitted effect of over 15% in size)
In short: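 Agonist-mode confirmation run against 3.0 uM final nilutamide: compounds titrated at 15 concentrations onto MDA-kb2 MMTV-luciferase reporter cells. Luminescence measured with ONE-Glo following 16 hr incubation, 37C, 0% CO2.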

[10] = qHTS assay to identify small molecule agonists of the estrogen receptor alpha (ER-alpha) signaling pathway in the presence of an antagonist - cell viability counter screen (AID 1259386); further: nearly all actives have a fitted effect of over 30% in size; further: potency means the concentration at half of the fitted maximal effect; on activity change, negative = cytotoxicity: series mostly up to about 92 µM
In short: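 Compounds tested at 15 concentrations for 22 h at 37C alongside 10.0nM (final) ICI-182,780 antagonist, in VM7Luc4E2 cells grown in phenol red-free, charcoal-stripped medium. Viability read by CellTiter-Fluor fluorescence after 1 h reagent incubation.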
On the % scale 0 is the no-effect control and ±100 the full control effect.

Chain of Estrogen receptor (Homo sapiens) (P03372 whole entry, looked up): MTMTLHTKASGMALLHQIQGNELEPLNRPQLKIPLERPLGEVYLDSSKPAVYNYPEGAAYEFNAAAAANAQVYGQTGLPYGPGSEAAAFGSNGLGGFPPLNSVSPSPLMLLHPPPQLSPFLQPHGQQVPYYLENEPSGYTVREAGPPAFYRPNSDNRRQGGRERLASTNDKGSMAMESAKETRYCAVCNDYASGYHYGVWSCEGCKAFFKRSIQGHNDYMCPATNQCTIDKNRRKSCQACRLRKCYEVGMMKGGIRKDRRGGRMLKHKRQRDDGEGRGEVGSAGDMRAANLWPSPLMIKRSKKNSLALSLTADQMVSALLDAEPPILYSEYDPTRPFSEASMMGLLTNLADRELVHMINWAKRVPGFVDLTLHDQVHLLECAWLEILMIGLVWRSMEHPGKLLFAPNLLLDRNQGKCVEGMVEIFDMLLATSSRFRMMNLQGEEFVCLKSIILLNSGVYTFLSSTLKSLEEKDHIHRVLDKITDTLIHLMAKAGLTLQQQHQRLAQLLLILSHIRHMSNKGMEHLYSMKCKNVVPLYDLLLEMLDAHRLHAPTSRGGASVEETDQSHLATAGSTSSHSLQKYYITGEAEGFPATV
Chain of Androgen receptor (Homo sapiens) (P10275 whole entry, looked up): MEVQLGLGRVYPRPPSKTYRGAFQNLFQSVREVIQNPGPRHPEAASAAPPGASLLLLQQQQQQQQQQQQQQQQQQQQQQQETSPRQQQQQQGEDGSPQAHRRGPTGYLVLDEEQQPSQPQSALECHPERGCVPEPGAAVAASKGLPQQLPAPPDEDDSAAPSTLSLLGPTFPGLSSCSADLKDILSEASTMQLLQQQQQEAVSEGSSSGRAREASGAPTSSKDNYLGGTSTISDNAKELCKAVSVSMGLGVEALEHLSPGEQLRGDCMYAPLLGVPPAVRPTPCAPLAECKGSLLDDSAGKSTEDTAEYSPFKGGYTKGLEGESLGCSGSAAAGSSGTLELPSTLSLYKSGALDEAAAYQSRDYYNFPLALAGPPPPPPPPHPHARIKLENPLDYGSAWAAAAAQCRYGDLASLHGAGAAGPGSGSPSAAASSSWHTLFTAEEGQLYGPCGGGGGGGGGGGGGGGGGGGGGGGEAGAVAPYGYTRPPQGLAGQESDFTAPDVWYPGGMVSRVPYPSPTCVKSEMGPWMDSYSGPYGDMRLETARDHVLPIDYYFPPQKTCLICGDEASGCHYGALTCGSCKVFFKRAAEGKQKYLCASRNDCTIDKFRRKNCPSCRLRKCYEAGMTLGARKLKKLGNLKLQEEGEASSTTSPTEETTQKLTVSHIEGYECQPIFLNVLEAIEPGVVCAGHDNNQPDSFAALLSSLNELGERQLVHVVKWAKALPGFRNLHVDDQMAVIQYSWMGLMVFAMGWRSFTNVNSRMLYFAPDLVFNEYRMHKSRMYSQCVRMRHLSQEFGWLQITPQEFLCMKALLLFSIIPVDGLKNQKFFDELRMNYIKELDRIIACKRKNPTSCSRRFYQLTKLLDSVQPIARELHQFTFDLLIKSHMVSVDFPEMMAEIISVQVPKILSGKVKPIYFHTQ
Chain of Thyrotropin receptor (Homo sapiens) (P16473 whole entry, looked up): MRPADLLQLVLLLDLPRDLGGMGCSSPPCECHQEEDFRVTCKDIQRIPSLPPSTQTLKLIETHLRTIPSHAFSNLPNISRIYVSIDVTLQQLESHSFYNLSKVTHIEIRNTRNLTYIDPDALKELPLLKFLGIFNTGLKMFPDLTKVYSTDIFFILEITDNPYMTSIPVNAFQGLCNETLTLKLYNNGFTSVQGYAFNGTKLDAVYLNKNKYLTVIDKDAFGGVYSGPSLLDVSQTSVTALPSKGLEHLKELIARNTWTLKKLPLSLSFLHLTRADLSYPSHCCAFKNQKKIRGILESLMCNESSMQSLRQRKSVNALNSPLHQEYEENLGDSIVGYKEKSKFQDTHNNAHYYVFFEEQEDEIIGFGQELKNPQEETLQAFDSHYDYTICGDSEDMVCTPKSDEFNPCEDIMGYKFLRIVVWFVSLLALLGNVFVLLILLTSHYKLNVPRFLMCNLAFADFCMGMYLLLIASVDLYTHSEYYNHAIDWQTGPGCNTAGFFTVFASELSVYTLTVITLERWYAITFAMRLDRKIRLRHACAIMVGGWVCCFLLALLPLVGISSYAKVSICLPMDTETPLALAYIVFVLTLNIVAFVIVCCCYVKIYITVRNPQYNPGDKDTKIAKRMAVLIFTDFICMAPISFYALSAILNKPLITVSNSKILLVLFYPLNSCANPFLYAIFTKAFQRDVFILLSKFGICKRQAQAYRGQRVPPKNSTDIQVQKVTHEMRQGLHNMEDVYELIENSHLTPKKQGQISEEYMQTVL
Chain of Estrogen receptor beta (Homo sapiens) (Q92731 whole entry, looked up, the tested form may be a part): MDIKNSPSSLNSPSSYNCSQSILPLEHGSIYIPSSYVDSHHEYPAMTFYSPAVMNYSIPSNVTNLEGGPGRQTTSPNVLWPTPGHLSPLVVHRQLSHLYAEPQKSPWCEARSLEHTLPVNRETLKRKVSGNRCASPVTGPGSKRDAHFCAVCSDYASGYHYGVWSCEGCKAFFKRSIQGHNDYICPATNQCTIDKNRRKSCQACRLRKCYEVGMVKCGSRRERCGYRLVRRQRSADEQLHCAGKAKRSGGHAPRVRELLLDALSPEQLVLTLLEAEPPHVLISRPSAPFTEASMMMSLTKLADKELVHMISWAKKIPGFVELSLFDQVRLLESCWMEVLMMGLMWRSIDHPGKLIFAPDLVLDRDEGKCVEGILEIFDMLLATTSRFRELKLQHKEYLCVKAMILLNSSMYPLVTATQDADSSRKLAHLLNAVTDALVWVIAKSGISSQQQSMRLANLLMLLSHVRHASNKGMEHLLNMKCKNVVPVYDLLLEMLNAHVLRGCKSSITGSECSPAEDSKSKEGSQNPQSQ

O=S(=O)(Oc1ccc(Cl)cc1)c1ccccc1
inactive: Potency [1] | Potency [2] | Potency [3] | Potency [4] | Potency [5] | Potency [6] | Potency [7] | Potency [8]

CCOC(=O)C(O)c1ccccc1 (stereo not drawn)
inactive: Potency [1] | Potency [2] | Potency [3] | Potency [4] | Potency [9] | Potency [6] | Potency [7] | Potency [8] | Potency [10]

CCCn1cnc2c1c(=O)n(CCCCC(C)=O)c(=O)n2C
inactive: Potency [1] | Potency [2] | Potency [3] | Potency [4] | Potency [9] | Potency [5] | Potency [6] | Potency [7] | Potency [10]

CCCCCCCN
inactive: Potency [1] | Potency [2] | Potency [3] | Potency [4] | Potency [5] | Potency [6] | Potency [7] | Potency [8] | Potency [10]

Nc1ccc([N+](=O)[O-])c(C(F)(F)F)c1
inactive: Potency [1] | Potency [2] | Potency [3] | Potency [4] | Potency [5] | Potency [6] | Potency [7] | Potency [8]

O=C1CCCCCCCCCCCC(=O)OCCO1
inactive: Potency [1] | Potency [2] | Potency [3] | Potency [4] | Potency [9] | Potency [5] | Potency [6] | Potency [7] | Potency [10]

CN(C)CCN(Cc1ccsc1)c1ccccn1
inactive: Potency [1] | Potency [2] | Potency [3] | Potency [4] | Potency [9] | Potency [5] | Potency [6] | Potency [10]

Cc1ncc(CO)c(C=O)c1O
inactive: Potency [1] | Potency [2] | Potency [3] | Potency [4] | Potency [5] | Potency [6] | Potency [7] | Potency [8] | Potency [10]

Cc1cc(N)c2cc(NC(=O)Nc3ccc4nc(C)cc(N)c4c3)ccc2n1
inactive: Potency [1] | Potency [2] | Potency [3] | Potency [4] | Potency [9] | Potency [5] | Potency [10]

NCc1ccccc1Sc1ccccc1CO
inactive: Potency [1] | Potency [2] | Potency [3] | Potency [4] | Potency [9] | Potency [5] | Potency [6] | Potency [7] | Potency [8] | Potency [10]

NCC(=O)CCC(=O)O
inactive: Potency [1] | Potency [2] | Potency [3] | Potency [4] | Potency [5] | Potency [6] | Potency [7] | Potency [8] | Potency [10]

Cc1ccc(N=Nc2c(O)c(C(=O)O)cc3ccccc23)c(S(=O)(=O)O)c1
inactive: Potency [1] | Potency [2] | Potency [4] | Potency [5] | Potency [7]
active: Potency [3] 23.6 µM | Potency [10] 23.6 µM

O=C(O)c1ccccc1Cl
inactive: Potency [1] | Potency [2] | Potency [3] | Potency [4] | Potency [5] | Potency [7] | Potency [8] | Potency [10]

COCC(C)OC(C)=O (stereo not drawn)
inactive: Potency [1] | Potency [2] | Potency [3] | Potency [4] | Potency [5] | Potency [6] | Potency [10]

CCOC(=O)Cc1cccc2ccccc12
inactive: Potency [1] | Potency [2] | Potency [3] | Potency [4] | Potency [5] | Potency [6] | Potency [7] | Potency [10]

CCCCOC(=O)CCCCCCCC(=O)OCCCC
inactive: Potency [1] | Potency [2] | Potency [3] | Potency [4] | Potency [5] | Potency [7] | Potency [8] | Potency [10]

CC(C)(C)OCC1CO1 (stereo not drawn)
inactive: Potency [1] | Potency [2] | Potency [3] | Potency [4] | Potency [5] | Potency [7]

O=C(O)C(S)C(S)C(=O)O (stereo not drawn)
inactive: Potency [1] | Potency [2] | Potency [3] | Potency [4] | Potency [5] | Potency [7] | Potency [10]

CC(C)(CO)[N+](=O)[O-]
inactive: Potency [1] | Potency [2] | Potency [3] | Potency [4] | Potency [5] | Potency [10]

NC(N)=NCCC[C@H](N)C(=O)O
inactive: activation [1] -0.985% [at 8.39 µM] | activity, negative = inhibition [2] 14.4% [at 8.39 µM] | activity change, negative = cytotoxicity [3] 2.11% [at 8.39 µM] | activity change, negative = cytotoxicity [4] 6.72% [at 8.39 µM] | activity change, negative = cytotoxicity [5] 6.28% [at 8.39 µM] | activation [6] -0.001% [at 8.39 µM] | cAMP activity change [7] -11% [at 8.39 µM, active compounds read high] | activity change, negative = cytotoxicity [10] 0.856% [at 8.39 µM]

COc1cc(Cl)ccc1Oc1ccc(Cl)cc1Cl
inactive: Potency [1] | Potency [2] | Potency [3] | Potency [4] | Potency [5] | Potency [6] | Potency [7] | Potency [10]

C=CCOC(=O)CCC1CCCCC1
inactive: Potency [1] | Potency [2] | Potency [3] | Potency [4] | Potency [5] | Potency [7] | Potency [8] | Potency [10]

CC(CSC(=O)c1ccccc1)C(=O)N1C[C@@H](Sc2ccccc2)C[C@H]1C(=O)O (stereo partly drawn)
inactive: activation [1] -2.37% [at 19 µM] | activity, negative = inhibition [2] -3.38% [at 19 µM] | activity change, negative = cytotoxicity [3] 1.42% [at 19 µM] | activity change, negative = cytotoxicity [4] 0.0866% [at 19 µM] | activity change, negative = cytotoxicity [5] 5.8% [at 19 µM] | Potency [6] | activity change, negative = cytotoxicity [10] 3.85% [at 19 µM]

COc1cc(Cl)c(OC)cc1N
inactive: Potency [1] | Potency [2] | Potency [3] | Potency [4] | Potency [5] | Potency [7] | Potency [10]

CCC(C)c1cc(C(C)(C)C)c(O)c(C(C)(C)C)c1 (stereo not drawn)
inactive: Potency [1] | Potency [2] | Potency [3] | Potency [4] | Potency [5] | Potency [7] | Potency [8] | Potency [10]
